# The source made the active and inactive calls. The calls were made as follows: active = hit-call score of the fitted dose curve at least 0.9, where 1 is the maximum; inconclusive = response in the unintended direction; inactive = score below 0.9.
# Biological target: Peroxisome proliferator-activated receptor gamma (Homo sapiens) (UniProt P37231)
# Assay: OT_PPARg_PPARgSRC1_1440: Odyssey Thera (OT) 24-hour Protein-Complementation Assay for Peroxisome Proliferator-activated Receptor Gamma/ SRC-1 Co-activator (AID 2283388);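 also: nuclear to cytoplasmic ratio of reconstituted Venus YFP fluorescence in fixed imaged cells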
# Procedure: OT_PPARg_PPARgSRC1_1440 is a cell-based assay that uses HEK293T, a human kidney cell line, with measurements taken at 24 hours after chemical dosing in a 384-well plate.OT_PPARg_PPARgSRC1_1440 is one of one assay component(s) measured or calculated from the OT_PPARg_PPARgSRC1_1440 assay. It is designed to make measurements of protein fragment complementation, a form of binding reporter, as detected with fluorescence intensity signals by Protein-fragment Complementation technology.Data from the assay component OT_PPARg_PPARgSRC1_1440 was analyzed into 1 assay endpoint. This assay endpoint, OT_PPARg_PPARgSRC1_1440, was analyzed in the positive analysis fitting direction relative to DMSO as the negative control and baseline of activity. Using a type of binding reporter, measures of receptor for gain-of-signal activity can be used to understand the binding at the pathway-level as they relate to the gene PPARG. Furthermore, this assay endpoint can be referred to as a primary readout, because the performed assay has only produced 1 assay endpoint. To generalize the intended target to other relatable targets, this assay endpoint is annotated to the nuclear receptor intended target family, where the subfamily is non-steroidal.
# The OT PPARg/SRC-1 assay assessed receptor-chemical interactions using a rapidly maturing, intensely fluorescent mutant of YFP known as Venus, rationally dissected into two separate fragments. The fragments were obtained as follows: first, fragments coding for YFP1 and YFP2 (corresponding to amino acid residues 1-158 and 159-239 of the full length YFP, respectively) were generated by oligonucleotide synthesis (Blue Heron Biotechnology), and then PCR mutagenesis was used to generate the mutant fragments IFP1 and IFP2. Fusion constructs were transfected into HEK293T cells with a (Gly4Ser)2 linker between the PPARg/SRC-1 and YFP fragment genes to facilitate complementation when interacting proteins bring fragments into close proximity. The construct is transiently transfected in HEK293T cells 48 hours prior to treatment with test compounds. Cells are seeded into optical quality 384-well poly-D-lysine coated plates in MEM alpha medium (Invitrogen) supplemented with 10 percent FBS (Gemini Bio-Products) 1 percent penicillin and 1 percent streptomycin, and grown in 37C incubator equilibrated to 5 percent CO2. Cells are allowed to adhere for 24 hours prior to treatment with compounds of interest or controls for 24 hours. Cells are fixed in 4 percent formaldehyde and stained with Draq5 (BioStatus) to identify cells and subcellular compartment boundaries prior to signal detection. 8 Images per well were acquired on an Evotec Opera at 2 wavelengths (488 and 635nm), and the ratio of fluorescence in the nucleus relative to fluorescence in the cytoplasm (N/C Ratio) in the 488nm channel was calculated for a minimum of 350 cells per image.
# Sequence of Peroxisome proliferator-activated receptor gamma (Homo sapiens) (P37231 whole entry, looked up): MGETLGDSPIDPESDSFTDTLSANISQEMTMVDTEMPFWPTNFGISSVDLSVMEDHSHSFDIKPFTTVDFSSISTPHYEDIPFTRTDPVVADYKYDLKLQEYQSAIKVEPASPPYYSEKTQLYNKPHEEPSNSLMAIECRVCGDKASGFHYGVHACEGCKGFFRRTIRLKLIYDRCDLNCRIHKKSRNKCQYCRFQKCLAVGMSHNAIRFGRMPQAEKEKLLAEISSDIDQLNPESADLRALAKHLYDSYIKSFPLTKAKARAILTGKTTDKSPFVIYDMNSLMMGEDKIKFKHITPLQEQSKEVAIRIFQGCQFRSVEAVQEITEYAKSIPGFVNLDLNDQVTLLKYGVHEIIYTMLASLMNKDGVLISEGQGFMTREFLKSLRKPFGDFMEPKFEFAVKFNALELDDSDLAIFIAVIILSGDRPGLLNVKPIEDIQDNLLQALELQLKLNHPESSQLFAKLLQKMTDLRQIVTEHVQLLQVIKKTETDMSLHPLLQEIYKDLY
row,Compound,outcome
1,CCOP(=S)(OCC)Oc1nc(Cl)n(C(C)C)n1,inactive
2,CCCCC(C#N)(Cn1cncn1)c1ccc(Cl)cc1 (stereo not given),inactive
3,CCNP(=S)(OC)O/C(C)=C/C(=O)OC(C)C (stereo not given),inactive
4,Cc1ccc(N=CN(C)C=Nc2ccc(C)cc2C)c(C)c1,inactive
5,COCC(=O)N(c1c(C)cccc1C)C(C)C(=O)OC (stereo not given),inactive
6,CCOc1cc(C(C)(C)C)ccc1C1COC(c2c(F)cccc2F)=N1 (stereo not given),inactive
7,CN/C(=N\[N+](=O)[O-])NCc1cnc(Cl)s1,inactive
8,O=C(Nc1ccccc1-c1ccc(Cl)cc1)c1cccnc1Cl,inactive
9,O=C1C2CC=CCC2C(=O)N1SC(Cl)(Cl)Cl (stereo not given),inactive
10,CCCCOCN(C(=O)CCl)c1c(CC)cccc1CC,inactive
11,COc1ccc(-c2ccccc2)cc1NNC(=O)OC(C)C,inactive
12,CNC(=O)N(C)c1nnc(C(C)(C)C)s1,inactive
13,COP(=O)(OC)O/C(C)=C/C(=O)N(C)C,inactive
14,N#Cc1c(Cl)cccc1Cl,inactive
15,N#CN=C1SCCN1Cc1ccc(Cl)nc1,inactive
16,Clc1cccc(C(Cl)(Cl)Cl)n1,inactive
17,CCOP(=O)(OCC)Oc1nc(Cl)c(Cl)cc1Cl,inactive
18,Cc1c(COC(=O)[C@@H]2[C@H](/C=C(\Cl)C(F)(F)F)C2(C)C)cccc1-c1ccccc1,inactive
19,Nc1c(Cl)c(Cl)nc(C(=O)O)c1Cl,inactive
20,O=P(O)(O)CCCl,inactive

row,Compound,outcome
1,O=C(O)c1c(Cl)ccc2cc(Cl)cnc12,inactive
2,COCC(C)N(C(=O)CCl)c1c(C)csc1C (stereo not given),inactive
3,CC(C)Nc1nc(Cl)nc(NC(C)C)n1,inactive
4,CC(C)(C)C(=O)C(Oc1ccc(Cl)cc1)n1cncn1 (stereo not given),inactive
5,CCOC(=O)C(C)OC(=O)c1cc(Oc2ccc(C(F)(F)F)cc2Cl)ccc1[N+](=O)[O-] (stereo not given),inactive
6,Cc1nc(N(C)C)nc(OC(=O)N(C)C)c1C,inactive
7,CC(C)=CC1C(C(=O)OCc2coc(Cc3ccccc3)c2)C1(C)C (stereo not given),inactive
8,O=c1n(Cl)c(=O)n(Cl)c(=O)n1Cl,inactive
9,C=C(C)CN(CC)c1c([N+](=O)[O-])cc(C(F)(F)F)cc1[N+](=O)[O-],inactive
10,Clc1nc(Cl)nc(Nc2ccccc2Cl)n1,inactive
11,CC1(C)C(C=C(Cl)Cl)C1C(=O)OC(C#N)c1cccc(Oc2ccccc2)c1 (stereo not given),inactive
12,CC(C)C1(C)N=C(c2ncccc2C(=O)O)NC1=O (stereo not given),inactive
13,CC1(C)C(C(=O)OC(C#N)c2cccc(Oc3ccccc3)c2)C1(C)C (stereo not given),inactive
14,C=CCOC(=O)C(C)(C)OC(=O)c1cc(-n2c(=O)cc(C(F)(F)F)n(C)c2=O)ccc1Cl,inactive
15,COC(=O)NC(=S)Nc1ccccc1NC(=S)NC(=O)OC,inactive
16,Cn1c(-c2ccccc2)cc(-c2ccccc2)[n+]1C,inactive
17,CC(C)NC(=O)N1CC(=O)N(c2cc(Cl)cc(Cl)c2)C1=O,inactive
18,CS(=O)(=O)c1cc(C(F)(F)F)ccc1C(=O)c1cnoc1C1CC1,inactive
19,CSC(=O)c1c(C(F)F)nc(C(F)(F)F)c(C(=O)SC)c1CC(C)C,inactive
20,CC(C)Oc1cccc(NC(=O)c2ccccc2C(F)(F)F)c1,inactive

# Reference: PubChem BioAssay (EPA / NIEHS)
